For 19 molecules, max response, outcome and Potency results are on record in PubChem BioAssay (NCATS).

The structures appear in SMILES notation. Results filed as inconclusive are left out. Unmarked numbers belong to inactive results. The source made the active and inactive calls. Calls come from the whole dose curve; as a rule, active = well fitted inhibition curve with a large enough effect; inconclusive = small, poorly fitted or top-dose-only effect; inactive = flat fitted curve, though single readings scatter.

The subject of test [1] is CRL-7250. Nature of the test: Cytotoxic Profiling of Annotated Libraries Using Quantitative High-Throughput Screening (AID 1296008). For max response: % is set by controls: 0 for no effect and ±100 for the full control effect. Note: potency is the fitted concentration of half-maximal effect. The following applies: Five cell lines viability, CellTiter-Glo ATP luminescence, 48-72 h; max response: active compounds read low. The method, boiled down: (§1)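 Cells exposed to compounds for 48 or 72 hr at 37 degrees Celsius. Viability read as ATP-coupled luminescence with CellTiter-Glo after 10 min at room temperature.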

Test [2] concerns HEK293. The description is as above. The following applies: Five cell lines viability, CellTiter-Glo ATP luminescence, 48-72 h; max response: active compounds read low. The method, boiled down: as §1
Test [3] relates to HaCat. The test is described as above. The note with it: Five cell lines viability, CellTiter-Glo ATP luminescence, 48-72 h; max response: active compounds read low. Summed up:
as §1

Test [4] has as its system NIH3T3. Described as above. The following applies: Five cell lines viability, CellTiter-Glo ATP luminescence, 48-72 h; max response: active compounds read low. Summed up: as §1
Test [5] has as its system KB-3-1. The test is described as above. The note with it: Five cell lines viability, CellTiter-Glo ATP luminescence, 48-72 h; max response: active compounds read low. The method, boiled down:
as §1

Test [6] relates to HACAT. Nature of the test: qHTS assay to identify novel small-molecules to repurpose for Merkel cell carcinoma treatment (AID 1296009). The note with it: MCC and control cell lines, CellTiter-Glo viability, 72 h; at 44.8 µM (top of the series) unless noted. Summed up: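 Cells were incubated with compound for 72 hr at 37 degree celsius before CellTiter-Glo addition. Luminescence was normalized with no-cell wells as full cytotoxicity and DMSO as baseline.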
Note: nearly all actives have a fitted effect of over 60% in size.

On to `CCCCOC(=O)CCCCCCCCC(=O)OCCCC`, for which the max response in test [1] is 0.0544%; in test [2] it was 1.21%; in test [3], -1.87%. In test [4], the molecule was called inactive.

For the molecule `O=C(OCC(COC(=O)c1cccnc1)(COC(=O)c1cccnc1)COC(=O)c1cccnc1)c1cccnc1`, the result in test [1], in test [3], in test [4] and in test [6] was inactive. Besides, the max response in test [2] was -3.93%; in test [5], -20.2%.

Regarding `O=C(O)c1ccccc1Nc1cc(Cl)ccc1C(=O)O`, the max response in test [1] is 2.83%; in test [2] it was -2.68%; in test [5] it was -6.82%; in test [4], -15.4%. Moreover, the molecule was called inactive in test [3]. For the same molecule, in test [6], the outcome is “inactive [at 17.4 µM]”.

As for `CO[C@@]1(NC(=O)CSC[C@@H](N)C(=O)O)C(=O)N2C(C(=O)O)=C(CSc3nnnn3C)CS[C@@H]21`, the max response in test [1] is 1.25%; in test [5], -3.72%; in test [4], -3.38%. The molecule was classed as inactive in test [2], in test [3] and in test [6].

As to `CCOC(=O)NNc1nncc2ccccc12`, the max response in test [1] is -0.257%; in test [2], -5.42%; in test [5], -9.29%; in test [4], 3.89%. The molecule was classed as inactive in test [3] and in test [6].

On to `CC(C)N(CCC(=O)c1ccc2ccccc2c1)Cc1ccccc1`, for which the max response is -24.3% in test [1], -116% in test [2] and -5.46% in test [5]. Also, the outcome in test [3] and in test [6] was “inactive; activator” each time. Besides, the Potency in test [4] is 10.3 µM (active).

For `O=[N+]([O-])c1nccn1CO[C@@H](CO)[C@H](O)CO`, the max response in test [1] is -17.9%; in test [2], 4%; in test [5], 2.05%. Besides, the outcome in test [3] and in test [6] was inactive.

With `CCC(C(=O)NC(=O)NC(C)=O)c1ccccc1` (stereo not drawn), the max response in test [1] was 2.16%; in test [2], -0.744%; in test [5], 0.82%; in test [4] it was -7.72%. Besides, the call in test [3] and in test [6] was inactive.

Take `CN(C(=O)C(Cl)Cl)c1ccc(OC(=O)c2ccco2)cc1`: the max response in test [1] is 4.42%; in test [2] it was -3.53%; in test [5], -7.7%; in test [4], 1.4%. The molecule was called inactive in test [3] and in test [6].

In the case of `O=C(CCCCCCCCC#CI)Oc1ccccc1`, the values for the max response in test [1] and in test [4] were 1.88% and 0.745%, respectively. The result in test [2], in test [3], in test [5] and in test [6] was inactive.

On to `Oc1ccccc1`, for which the max response in test [1] is -1.94%; in test [2] it was -1.05%; in test [5] it was -6.38%; in test [4] it was 3.74%. Also, the call in test [3] and in test [6] was inactive.

For `Cc1ncc(CO)c(CO)c1O`, the max response is 1.45% in test [1], 4.28% in test [2], -24.2% in test [5] and -3.24% in test [4]. The call in test [3] and in test [6] was inactive.

As for `CC(C)(C)C(=O)OCOC(=O)C1N2C(=O)CC2S(=O)(=O)C1(C)C` (stereo not drawn), the max response in test [1] was -2.99%; in test [5] it was -11.8%; in test [4], 2.05%. Besides, the molecule was called inactive in test [2], in test [3] and in test [6].

With `CO/N=C(/C(=O)N[C@@H]1C(=O)N2C(C(=O)OCOC(=O)C(C)(C)C)=C(C)CS[C@H]12)c1csc(N)n1`, the molecule was called inactive in test [1], in test [3] and in test [6]. Further, the results for the max response in test [2], in test [5] and in test [4] were 4.75%, -4.57% and 0.923%, respectively.

For the molecule `Cc1cccc(C)c1NC(=O)c1cc(S(N)(=O)=O)c(Cl)cc1O`, the result in test [1], in test [2], in test [3] and in test [6] was inactive. Also, the max response in test [5] is -20.9%; in test [4], -1.69%.

In the case of `Cc1c(F)cc2c(=O)c(C(=O)O)cn3c2c1CCC3C` (stereo not drawn), the max response is -2.94% in test [1], -5.41% in test [3] and -8.9% in test [4]. For the same molecule, the result in test [2] was inactive.

Take `Cc1cc2nc3ccc(=[N+](C)C)cc-3sc2cc1N`: the Potency in test [1] was 9.44 µM (active); in test [2], 0.422 µM (active); in test [3], 6.68 µM (active); in test [4], 10.6 µM (active).

Consider `O=C1NC(c2ccccc2)(c2ccccc2)C(=O)N1COP(=O)(O)O`, for which the result in test [1], in test [2] and in test [4] was inactive. Further, in test [3], the max response was -3.47%.

`[O-][n+]1cccc(/C(Cl)=N/OC[C@@H](O)CN2CCCCC2)c1`: the max response was 4.98% in test [1], -1.36% in test [2], 2.38% in test [3] and 0.672% in test [4].
